Data on ten compounds can be found in ChEMBL document CHEMBL1157539, “Thousands of chemical starting points for antimalarial lead identification” (Nature, 2010).

What all share (format): functional
Assay [1] concerns Plasmodium falciparum. Briefly: GSK_TCMDC: Inhibition of Plasmodium falciparum 3D7 in whole red blood cells, using parasite LDH activity as an index of growth. Test compounds present at 2uM.
Assay [2] relates to Plasmodium falciparum. Briefly: GSK_TCMDC: Inhibition of Plasmodium falciparum Dd2 in whole red blood cells, using parasite LDH activity as an index of growth. Test compounds present at 2uM.
In another assay the test system is HepG2. The experiment in a line: GSK_TCMDC: Percent inhibition of human HepG2 cell line. Test compounds present at 10uM.

As to `COc1cc(C(=O)N2CCOC(CCN3CCc4c(c5ccccc5n4C)C3)(c3ccc(Cl)c(Cl)c3)C2)cc(OC)c1OC` (stereo not given), the Inhibition in the assay with Plasmodium falciparum [1] is 87%; in the assay on Plasmodium falciparum [2], 68%; in the assay with HepG2, 16%.

On to `Cc1nnsc1C(=O)Nc1cccc(-c2cccc(-c3nc4cc(C(F)(F)F)ccc4[nH]3)c2)c1`, for which the Inhibition came out at 100% in the assay on Plasmodium falciparum [1], 100% in the assay on Plasmodium falciparum [2] and 70% with HepG2.

On to `CCN(CC)CCCCNc1cc(-c2[nH]c(-c3c(Cl)cccc3Cl)nc2-c2ccc3cc(OC)ccc3c2)ccn1.O=C(O)C(F)(F)F`, for which the Inhibition is on record as 95% with Plasmodium falciparum [1], 93% with Plasmodium falciparum [2] and 23% in the assay with HepG2.

Consider `N#Cc1ccc(N[C@@H](CC2CCCCC2)C(=O)N[C@@H]2CCCc3ccccc32)c2ccccc12.O=C(O)C(F)(F)F`, for which the figures for the Inhibition in the assay with Plasmodium falciparum [1], in the assay with Plasmodium falciparum [2] and with HepG2 were 99%, 99% and 12%, respectively.

Take `COc1cc(NC(=O)Nc2cc(C)nc3ccccc23)cc(OC)c1`: the Inhibition came to 100% in the assay on Plasmodium falciparum [1], 57% with Plasmodium falciparum [2] and 5% with HepG2.

Turning to `COc1ccc(CCN(C)CCOc2ccc(NC(=O)c3cccc4cc5ccccc5nc34)cc2)cc1OC`, the Inhibition with Plasmodium falciparum [1] is 100%; in the assay on Plasmodium falciparum [2], 99%; in the assay with HepG2 it was 37%.

`O=C(Nc1cccc(F)c1)c1ccc(C(=O)NC2CCN(CC3CCCCC3)CC2)cc1.O=C(O)C(F)(F)F`: the Inhibition was determined as 96% in the assay with Plasmodium falciparum [1], 16% in the assay on Plasmodium falciparum [2] and 22% in the assay with HepG2.

Consider `CN1CCC(NCCS(=O)(=O)c2cccc(Nc3ccc(-c4cccc(F)c4)cn3)c2)CC1`, for which the Inhibition worked out at 99% with Plasmodium falciparum [1], 0% in the assay on Plasmodium falciparum [2] and 27% with HepG2.

As for `Cl.Nc1nc(N)c2c(ccc3nn(S(=O)(=O)N4CCCC4)cc32)n1`, the Inhibition in the assay on Plasmodium falciparum [1] is given as 95%; in the assay with Plasmodium falciparum [2] it was 0%; in the assay on HepG2 it was 69%.

For `CC(C)N1CCN(C(CN2CCN(CCCOc3cccc(-c4ccccc4)c3)CC2)c2ccc(F)cc2)CC1.Cl` (stereo not given), the Inhibition is 100% with Plasmodium falciparum [1], 99% with Plasmodium falciparum [2] and 100% with HepG2.
